Screening data deposited in PubChem BioAssay by National Center for Advancing Translational Sciences (NCATS).
HT1080NT lethal: qHTS for induction of synthetic lethality in tumor cells producing 2HG: qHTS for the HT-1080-NT fibrosarcoma cell line; HT-1080-NT fibrosarcoma viability, CellTiter-Glo ATP luminescence, 48 h; Potency, µM (series often up to 46.1 µM), most hits filed as cytotoxic; 360,000 compounds, 1.6% hits;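 also: NT is the 2HG producing partner of a matched IDH1 knockdown line; nearly all actives have a fitted effect of over 55% in size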
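Viability by CellTiter-Glo luminescence after 48 h compound exposure at 37C of HT-1080-NT cells (750/well, RPMI, 5% FBS). % activity scaled between DMSO wells and medium-only wells, then curve-fitted and categorized by curve class.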
IL-1B inflam inh: qHTS for Inhibitors of Inflammasome Signaling: IL-1-beta AlphaLISA Primary Screen. THP-1 LPS/ATP IL-1B secretion, AlphaLISA, 16 h; hits give low values. activity change, % at 57.5 µM. 360,000 compounds, 4.7% hits. AID 743279, 2014; in the data active = activity change below about -50%; inconclusive = mostly about -30% to -49%
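Secreted IL-1B measured by AlphaLISA bead assay after 16 h compound exposure of THP-1 cells; compounds (final up to 57.5 uM) added 1 h before LPS (250 ng/mL) and ATP (1.25 mM) stimulation; lower signal means less secretion.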
ELG1 repair inh: qHTS screen for small molecules that inhibit ELG1-dependent DNA repair in human embryonic kidney (HEK293T) cells expressing luciferase-tagged ELG1; HEK293T ELG1-luciferase reporter, luminescence, 16 h; DNA damage induced by 5-fluorouridine; Potency, µM (series often up to 46.1 µM), actives largely listed as inhibitors; 330,000 compounds, 2.3% hits; AID 504467, 2011; also: nearly all actives have a fitted effect of over 55% in size
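Luminescence from the luciferase reporter, measured 30 min after ONE-Glo reagent at room temperature, was the read-out. Beforehand, 2,000 cells per well were exposed for 16 hr at 37 °C to 5-fluorouridine together with compound or vehicle.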
HT1080 IDH1KD tx: qHTS for induction of synthetic lethality in tumor cells producing 2HG: qHTS for the HT-1080-IDH1KD cell line; Potency, µM (doses to about 46.1 µM), usual class: cytotoxic; 360,000 compounds, 2% hits; HT-1080 IDH1 knockdown viability, ATP luminescence, 48 h; AID 686971, 2013
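IDH1KD HT-1080 cells, 750/well, RPMI + 5% FBS; compound pinned after 2 h settling; 48 h, 37 °C; CellTiter-Glo luminescence; % activity normalised to DMSO and no-cell wells; curves fitted, classed by r2 and efficacy.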
DT40 TDP1 no CPT: qHTS for Inhibitors of human tyrosyl-DNA phosphodiesterase 1 (TDP1): qHTS in cells in absence of CPT; DT40 Tdp1-/- hTDP1 cells, no CPT, ATP luminescence, 48 h; Potency, µM (series often up to 46.2 µM), hits mostly inhibitors; 420,000 compounds, 15% hits; AID 686978, 2013; also: nearly all actives have a fitted effect of over 55% in size
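Stably hTDP1-transfected Tdp1-null chicken DT40 cells were treated with library compounds minus camptothecin and grown for at least 48 hr at 37 °C, after which cellular ATP was quantified by luminescence.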
DT40 TDP1 CPT: qHTS for Inhibitors of human tyrosyl-DNA phosphodiesterase 1 (TDP1): qHTS in cells in presence of CPT. Potency, µM (series often up to 46.2 µM), actives largely listed as inhibitors. AID 686979, 2013. chicken DT40 Tdp1-/-;hTDP1 cells + 20 nM CPT, ATP luminescence, 48 h. 420,000 compounds, 12% hits; also: nearly all actives have a fitted effect of over 55% in size
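Chicken DT40 Tdp1-/- cells stably complemented with human TDP1 were seeded at 400 cells/well in medium containing 20 nM camptothecin, exposed to pin-transferred compounds, and grown at 37 °C for at least 48 hr. Viability was read as ATP luminescence.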
A number is an active result. A selection: hits, their analogues and other compounds. The true share with any hit is near 19%. Unless noted, calls follow the shape of the dose curve; as a rule, active = well fitted curve in the direction sought with a large enough effect; inconclusive = small, poorly fitted or top-dose-only effect, or another doubt; inactive = no such curve, though single readings can be large; an effect the other way counts as inactive or inconclusive.

How did O=C(Nc1cc(C(F)(F)F)ccc1-n1cncn1)c1ccc([N+](=O)[O-])o1 do in these assays?
HT1080NT lethal: inactive; IL-1B inflam inh: -94; ELG1 repair inh: inconclusive; HT1080 IDH1KD tx: inactive; DT40 TDP1 no CPT: 21µM; DT40 TDP1 CPT: 10µM

Results for CN1CCCC2(CCN(S(=O)(=O)c3ccccc3)CC2)C1 ?
DT40 TDP1 no CPT: inactive; DT40 TDP1 CPT: inactive

What do the screens show for `C#CCOCCOCCOCCNc1nc(N2CCN(C(=O)CCCCCCCCCCNC(=O)[C@@H](CCSC)n3cc(CCO)nn3)CC2)nc(N2CCN(C(=O)CCCCCCCCCCNC(=O)[C@H]([C@@H](C)CC)n3cc(CCCCN=C(N)N)nn3)CC2)n1`?
HT1080NT lethal: inconclusive; IL-1B inflam inh: -104; ELG1 repair inh: inconclusive; HT1080 IDH1KD tx: inconclusive; DT40 TDP1 no CPT: inconclusive; DT40 TDP1 CPT: inconclusive

Results for CN1C2CCC1/C(=C\c1ccccc1F)C(=O)/C2=C/c1ccccc1F ?
HT1080NT lethal: inconclusive; IL-1B inflam inh: -101; ELG1 repair inh: inactive; HT1080 IDH1KD tx: 12µM; DT40 TDP1 no CPT: inconclusive; DT40 TDP1 CPT: inconclusive

Results for CC(=O)c1c(NCCc2ccccc2)nc(=S)n(-c2ccccc2)c1C ?
HT1080NT lethal: inactive; IL-1B inflam inh: -101; ELG1 repair inh: inactive; HT1080 IDH1KD tx: inactive; DT40 TDP1 no CPT: 18µM; DT40 TDP1 CPT: 21µM

What do the screens show for `CC(C)(C)c1ccc(C(=O)Nc2ccc(O)c3c(=O)cc(-c4cccc(Cl)c4)oc23)cc1`?
HT1080NT lethal: inactive; IL-1B inflam inh: inactive; ELG1 repair inh: inactive; HT1080 IDH1KD tx: inactive; DT40 TDP1 no CPT: 7.3µM; DT40 TDP1 CPT: 5.8µM

Results for CN1CCN(C(=O)C2=C[C@H](c3coc4ccccc4c3=O)C[C@H](OCc3ccc(CO)cc3)O2)CC1 ?
HT1080NT lethal: inactive; IL-1B inflam inh: inactive; ELG1 repair inh: inactive; HT1080 IDH1KD tx: inactive; DT40 TDP1 no CPT: inactive; DT40 TDP1 CPT: inactive

How did CC(=O)n1c(Cl)c(NC(=O)CCl)c2ccccc21 do in these assays?
HT1080NT lethal: 5.6µM; IL-1B inflam inh: -101; ELG1 repair inh: 26µM; HT1080 IDH1KD tx: 7.1µM; DT40 TDP1 no CPT: 12µM; DT40 TDP1 CPT: 10µM

How did Oc1ccc(C[C@@H]2CNCCN2CCC23CC4CC(CC(C4)C2)C3)cc1 do in these assays?
HT1080NT lethal: inconclusive; IL-1B inflam inh: inactive; ELG1 repair inh: inconclusive; HT1080 IDH1KD tx: 23.1µM; DT40 TDP1 no CPT: 13µM; DT40 TDP1 CPT: 16.4µM

Results for CC[C@H](CO)Oc1cc(NCc2cccc(N)c2)c2ncn(C(C)C)c2c1 ?
HT1080NT lethal: inconclusive; IL-1B inflam inh: inactive; HT1080 IDH1KD tx: inconclusive; DT40 TDP1 no CPT: inconclusive; DT40 TDP1 CPT: 25.9µM

Results for COc1ccccc1/C=C/C(=O)Nc1cccnc1 ?
HT1080NT lethal: inactive; IL-1B inflam inh: inactive; ELG1 repair inh: inactive; HT1080 IDH1KD tx: inactive; DT40 TDP1 no CPT: inactive; DT40 TDP1 CPT: inactive

How did CCn1c(SCC(=O)c2c(N)n(C)c(=O)n(C)c2=O)nnc1-c1ccccc1 do in these assays?
ELG1 repair inh: inactive

Results for CCc1ccc(Nc2ncc3c(n2)CC(C)CC3=O)cc1 (stereo not drawn) ?
HT1080NT lethal: inactive; IL-1B inflam inh: inactive; ELG1 repair inh: inconclusive; HT1080 IDH1KD tx: inactive; DT40 TDP1 no CPT: inactive; DT40 TDP1 CPT: inactive
